# In PubChem BioAssay AID493011 (Sanford-Burnham Center for Chemical Genomics, 2011):
# Where “and” joins values, the source holds several entries; their conditions need not be identical. Equal entries are not always repeated. Out of some 330,000 compounds screened, about 1,400 (0.42%) were called active. What follows is part of a selection rich in actives, with near analogues and random picks from the rest. Unmarked numbers belong to inactive results.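 Rule for the calls: active = at least 40% inhibition at 20 µM here, with at most 30% in a related deaminase screen; inactive = the rest.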
# Target: DNA dC->dU-editing enzyme APOBEC-3A (Homo sapiens) (UniProt P31941)
# Assay: blockers of A3A cytidine deamination on DNA – biochemical, FAM/TAMRA oligo cleavage fluorescence, selectivity assay for APOBEC3G inhibitor project, primary screen (AID 493011);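 note: plate controls were A3A with DMSO for no effect and wells lacking A3A enzyme for full effect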
# Conditions: recombinant A3A, FAM/TAMRA ssDNA deamination fluorescence; at 20 µM; hits give high values
# Chain of DNA dC->dU-editing enzyme APOBEC-3A (Homo sapiens) (P31941 whole entry, looked up): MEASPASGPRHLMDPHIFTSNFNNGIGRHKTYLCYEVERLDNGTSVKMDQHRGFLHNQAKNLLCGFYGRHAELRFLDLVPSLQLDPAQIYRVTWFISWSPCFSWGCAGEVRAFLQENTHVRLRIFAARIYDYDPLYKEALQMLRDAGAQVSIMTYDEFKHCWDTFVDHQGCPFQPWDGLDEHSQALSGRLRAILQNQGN
row,Compound,inhibition
1,COc1cc(/C=N/NC(=O)Nc2ccccc2)ccc1OCCOc1ccccc1C,-4.86%
2,COc1ccc(/C=C/C(=O)OCC(=O)NCc2cccs2)cc1OC,2.47%
3,CC(/C=C/c1ccccc1)=N\NC(=O)C1CC1(C)c1ccccc1 (stereo not drawn),59.5% (active)
4,O=C(O)C(F)(F)C(NCc1ccccc1)c1ccccc1 (stereo not drawn),-9.23%
5,Cc1ccc(CCCOC(=O)C[N+]2(C)CCCCC2)cc1,75.2% (active)
6,CCc1nnc(NC(=O)CCC(=O)N2CCN(c3cc(C)ccc3C)CC2)s1,-1.97%
7,CC1(C)CC(=O)C(N=Nc2ccc(S(=O)(=O)N3CCCCCC3)cc2)=C(O)C1,-0.085%
8,Cc1ccc(NS(=O)(=O)c2ccc(C(C)C)cc2)cc1S(=O)(=O)N1CCOCC1,3.31%
9,CN(C)/C=C1\C=C(c2ccccc2)OC1=O,0.636%
10,COc1ccc(NC(=O)CN(C)C(=O)/C=C/c2cn(Cc3ccccc3)nc2-c2cccnc2)cc1,43.8% (active)
11,CC(C)c1c(O)nc(SCCOc2ccc(Cl)cc2)[nH]c1=O,-2.86%
12,CCOc1cccc(OCCCOc2cccc3cccnc23)c1,0.036%
13,COc1cc(/C=N/NC(=S)Nc2cccnc2)cc(OC)c1O,-4.38%
14,CC(C)c1ccc(/C=C2\NC(=O)NC2=O)cc1,82.8% (active)
15,CCc1ccc(OCC(O)CN2CCN(CCO)CC2)cc1 (stereo not drawn),-7.28%
16,Cc1ccc(/C=C/C(=O)OCC(=O)NCc2ccc(Cl)cc2)o1,1.93%
17,CC(Oc1ccc(F)cc1)C(=O)N1CCN(c2ncccn2)CC1 (stereo not drawn),3.53%
18,CC(CNC(=O)c1ccc(Br)o1)NC(=O)c1ccc(Br)o1 (stereo not drawn),2.21%
19,O=C(COC(=O)C1CCN(S(=O)(=O)c2ccc3c(c2)OCCO3)CC1)Nc1ccccc1OC(F)F,3.88%
20,CCN(Cc1ccccc1)C(=O)CN1C(=S)NC(C)(C)CC1C (stereo not drawn),-4.37%

row,Compound,inhibition
1,C/C(N)=C(/C#N)C(=O)COC(=O)C1CCN(C(=O)c2ccc(Cl)cc2)CC1,-0.831%
2,CCN(CC(=O)N1CCCC1)S(=O)(=O)c1ccc(F)cc1,-1.08%
3,COc1ccccc1NC(=O)COC(=O)c1ccccc1SCC(=O)N1CCCC1,1.2%
4,COc1ccc(C(=O)OCC(=O)NC(=O)CCSc2ccccc2)cc1,0.284%
5,CCOc1ccc(C(=O)CCN2CCOCC2)cc1,-4.07%
6,O=C1N/C(=C/c2cccn2-c2ccccc2)C(=O)N1c1cccc(Cl)c1,0.178%
7,CC1CN(C2CCN(C(=O)COc3ccccc3)CC2)CC(C)O1 (stereo not drawn),-6.23%
8,COCCN1C(=O)N[C@@H](CCc2ccccc2)[C@H](C(C)=O)[C@H]1C,0.644%
9,CCN(CC)c1ccc(S(=O)(=O)N2CCCCC2)cc1NC(=O)C1=COCCO1,-3.33%
10,CC(C)CNC(=O)C(=O)NCc1ccccc1,6.28%
11,O=C(Nc1cccc(-c2nc3ccccc3[nH]2)c1)c1ccc(C(=O)Nc2cccc(-c3nc4ccccc4[nH]3)c2)cc1,52.5% (active)
12,CC(=O)Nc1ccc(Nc2cc(C)nc(Nc3ccc(NC(C)=O)cc3)n2)cc1,52.3% (active)
13,CN(C)S(=O)(=O)c1ccc(N2CCCC2)c(C(=O)Nc2cccc(F)c2)c1,-1.6%
14,O=C(NC1(C(F)(F)F)NC(=O)N(Cc2cccnc2)C1=O)c1ccccc1Cl (stereo not drawn),0.863%
15,CCOc1c(OC)cccc1C(=O)NCC1(c2ccccc2)CCCC1,-3.19%
16,O=C(Cn1cnc2ccccc2c1=O)Nc1cccc(S(=O)(=O)N2CCCCC2)c1,2.51%
17,COc1cc(/C=N\Nc2ccc([N+](=O)[O-])cn2)ccc1OCC(=O)O,71.8% (active)
18,CCCCNC(=O)CSc1nc2ccc(NC(=O)CSc3nnc(COc4ccccc4C)n3C)cc2s1,-2.55%
19,CCn1c(SCC(=O)Nc2ccc3c(c2)OCCO3)nnc1-c1ccncc1,-2.5%
20,C[N+](C)(CCCCCC[N+](C)(C)CCCN1C(=O)c2cccc3cccc(c23)C1=O)CCCN1C(=O)c2cccc3cccc(c23)C1=O,46% (active)

row,Compound,inhibition
1,COc1ccc(Cc2nnc(NC(=O)c3cc(OC)c(OC)c(OC)c3)s2)cc1OC,6.64%
2,C[N+]1(CCNC(=O)/C=N/O)CCCCC1,54.1% (active)
3,CSc1nnc(-c2ccncc2)n1CCCN1CCCC1=O,63% (active)
4,O=c1c2ccccc2c(-c2ccccc2)nn1-c1ccccn1,0.978%
5,CC(C)(C)C(=O)CSc1ccc(S(=O)(=O)N2CCCC2)cn1,-1.15%
6,COc1cc(NC(=S)N2CCCC(C)C2)c(OC)cc1Cl (stereo not drawn),-2.12%
7,CC1(C)Oc2ccc3ccc(=O)oc3c2/C(=N/O)C1=O,-5.21%
8,COc1ccc(C)cc1NC(=O)c1[nH]c(C)c(C(C)=O)c1C,-4.64%
9,CO/N=C(\C(=O)N[C@@H]1C(=O)N2C(C(=O)O)=C(COC(C)=O)CS[C@H]12)c1csc(N)n1 (stereo in doubt),2.73% and 21.9% and -0.539%
10,C/C(=C\c1ccco1)CN1CCC(N2CCC(C(=O)N3CCOCC3)CC2)CC1,-1.12%
11,O=C(N/N=C\c1cc(Br)c(Br)o1)C1COc2ccccc2O1 (stereo not drawn),13.8%
12,COc1cccc(NC(C)=[N+](C)CCNS(=O)(=O)c2ccc(Cl)cc2)c1,52.2% (active)
13,COc1ccc(-c2noc(CCC(=O)N3CCN(c4cccc(C)c4)CC3)n2)cc1,3.55%
14,COc1ccccc1CCNC(=O)C1CCN(C(=O)/C=C/c2ccccc2)CC1,40.4% (active)
15,COc1ccc(C2C3=C(CCCC3=O)N(CC(=O)O)C3=C2C(=O)CCC3)cc1,-0.629%
16,CCCc1nc(-c2cc3cc(C)ccc3[nH]c2=O)no1,40.2% (active)
17,COc1ccc(-c2ocnc2C(=O)Nc2ccc3c(c2)CCC3)cc1,-0.367%
18,Cc1cc(SCc2c(F)cccc2Cl)nc(=O)[nH]1,1.16%
